The source of these data is PubChem BioAssay.

Each structure is given as a SMILES string. Unmarked numbers belong to inactive results. For some of these results: Results with a measured potency or affinity are listed apart. The source made the active and inactive calls. Unless noted, how the calls were made is not given here.

The nature of assay [1]: antimalarial activity against Dd2 strain (AID 2302;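 active means growth inhibition above 50% at the single 2 µM test dose, taken to imply half-maximal potency below 2 µM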;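 further: 0% = DMSO untreated growth and 100% = chloroquine plus artemisinin killed control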). The settings on record: P. falciparum Dd2 in RBCs, LDH growth readout, 72 h; at 2 µM; hits give high values.
A short description of assay [2]: HepG2 cytotoxicity, primary screen, cytotoxicity control for P. falciparum antimalarial project, cell-based, ATP luminescence (AID 2303;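 active means inhibition above 50%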;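 further: 0% = DMSO wells and 100% = digitonin-killed cells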). To be noted: HepG2 viability, 24-48 h, at 10 µM, hits give high values.
For assay [3], the target named is L-lactate dehydrogenase (Plasmodium falciparum (isolate CDC / Honduras)) (UniProt Q27743). In words: PfLDH activity inhibition – cell lysate, 3D7 strain, counter-screen for P. falciparum growth inhibition project (AID 2304).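 Further: 0% = vehicle and 100% = reference inhibitor.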 The settings on record: P. falciparum 3D7 crude extract, LDH APAD/NBT absorbance; at 2 µM; hits give high values.
Assay [4] in a line: inhibition of 3D7 malaria parasite growth – strain 3D7 (AID 2306).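 Further: 0% = DMSO wells and 100% = chloroquine plus artemisinin control wells.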 To be noted: P. falciparum 3D7 erythrocytic growth, LDH absorbance, 72 h; at 2 µM; hits give high values.
For assay [5], the target named is Calcium-dependent protein kinase 1 (Plasmodium falciparum (isolate 3D7)) (UniProt P62344). In words: PfCDPK1 kinase inhibitors, biochemical, TCAMS library (AID 1159585; cut-off not given, nearly all actives have IC50 up to about 0.98 µM;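 further: inhibitors leave more ATP so luminescence rises with inhibition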). To be noted: recombinant PfCDPK1, Kinase-Glo ATP depletion luminescence.
Assay [6] addresses Plasmodium falciparum protein kinase 6 (PK6, PF3D7_1337100) (UniProt Q8IDW1). The assay can be described thus: PfPK6 kinase inhibitors, biochemical, TCAMS library (AID 1159586). To be noted: recombinant PfPK6, Kinase-Glo ATP depletion luminescence.
The target of assay [7] is Protein kinase 7 (PK7), Plasmodium falciparum 3D7 (PF3D7_0213400) (UniProt Q7YTF7). The assay can be described thus: inhibition of Plasmodium PK7 catalytic activity – biochemical, TCAMS antimalarial set, Kinase-Glo luminescence (AID 1159587). The settings on record: recombinant PfPK7, Kinase-Glo ATP depletion luminescence.
The target of assay [8] is Calcium-dependent protein kinase 4 (Plasmodium falciparum (isolate 3D7)) (UniProt Q8IBS5). In words: PfCDPK4 kinase inhibitors, biochemical, TCAMS library (AID 1159588; cut-off not given, nearly all actives have IC50 up to about 0.91 µM). The settings on record: recombinant PfCDPK4, Kinase-Glo ATP depletion luminescence.
Chain of Calcium-dependent protein kinase 4 (Plasmodium falciparum (isolate 3D7)) (Q8IBS5 whole entry, looked up): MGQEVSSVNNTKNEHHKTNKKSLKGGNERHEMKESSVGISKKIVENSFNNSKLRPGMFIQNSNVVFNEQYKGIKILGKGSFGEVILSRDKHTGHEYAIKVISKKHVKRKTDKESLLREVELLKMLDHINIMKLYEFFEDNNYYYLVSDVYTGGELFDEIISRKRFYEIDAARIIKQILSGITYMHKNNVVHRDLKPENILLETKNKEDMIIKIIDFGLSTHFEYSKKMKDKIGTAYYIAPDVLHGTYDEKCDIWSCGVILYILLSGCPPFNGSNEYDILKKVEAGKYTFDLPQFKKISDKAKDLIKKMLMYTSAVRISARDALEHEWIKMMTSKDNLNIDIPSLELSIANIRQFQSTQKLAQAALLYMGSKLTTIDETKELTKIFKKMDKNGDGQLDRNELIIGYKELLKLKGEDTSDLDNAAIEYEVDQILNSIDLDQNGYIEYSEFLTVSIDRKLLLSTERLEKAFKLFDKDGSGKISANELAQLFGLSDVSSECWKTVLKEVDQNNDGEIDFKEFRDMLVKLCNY

Chain of Plasmodium falciparum protein kinase 6 (PK6, PF3D7_1337100) (Q8IDW1 1-305): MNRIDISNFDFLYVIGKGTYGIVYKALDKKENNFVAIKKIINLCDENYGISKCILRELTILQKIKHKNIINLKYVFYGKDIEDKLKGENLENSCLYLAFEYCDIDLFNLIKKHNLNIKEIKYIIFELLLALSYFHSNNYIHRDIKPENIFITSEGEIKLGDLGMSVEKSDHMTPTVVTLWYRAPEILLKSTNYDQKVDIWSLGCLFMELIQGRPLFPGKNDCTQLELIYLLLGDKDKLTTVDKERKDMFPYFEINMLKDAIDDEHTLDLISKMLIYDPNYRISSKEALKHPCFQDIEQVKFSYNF
Chain of Protein kinase 7 (PK7), Plasmodium falciparum 3D7 (PF3D7_0213400) (Q7YTF7 1-343): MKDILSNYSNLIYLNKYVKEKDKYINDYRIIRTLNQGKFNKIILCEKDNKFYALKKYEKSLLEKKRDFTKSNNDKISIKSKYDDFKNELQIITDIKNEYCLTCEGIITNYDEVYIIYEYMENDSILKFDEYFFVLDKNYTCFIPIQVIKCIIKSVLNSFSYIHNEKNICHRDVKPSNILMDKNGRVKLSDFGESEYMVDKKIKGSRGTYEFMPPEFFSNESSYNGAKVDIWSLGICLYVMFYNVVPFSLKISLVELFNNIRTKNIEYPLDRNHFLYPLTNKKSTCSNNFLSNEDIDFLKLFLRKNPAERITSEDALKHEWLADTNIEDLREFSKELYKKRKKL
Chain of Calcium-dependent protein kinase 1 (Plasmodium falciparum (isolate 3D7)) (P62344 whole entry, looked up): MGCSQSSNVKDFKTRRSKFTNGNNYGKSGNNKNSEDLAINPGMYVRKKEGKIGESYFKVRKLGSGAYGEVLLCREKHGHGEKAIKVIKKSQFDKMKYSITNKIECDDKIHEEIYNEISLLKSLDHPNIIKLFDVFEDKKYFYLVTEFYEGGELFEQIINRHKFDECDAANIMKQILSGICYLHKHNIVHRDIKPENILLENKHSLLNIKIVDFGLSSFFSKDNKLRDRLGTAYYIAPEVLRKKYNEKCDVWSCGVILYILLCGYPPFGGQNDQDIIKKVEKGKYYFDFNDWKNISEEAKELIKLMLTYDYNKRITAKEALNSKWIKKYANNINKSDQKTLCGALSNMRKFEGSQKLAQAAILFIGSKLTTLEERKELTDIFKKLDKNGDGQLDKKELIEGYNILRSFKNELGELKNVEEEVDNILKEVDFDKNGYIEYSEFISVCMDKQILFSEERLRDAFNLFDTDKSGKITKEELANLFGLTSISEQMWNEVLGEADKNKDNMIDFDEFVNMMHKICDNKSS
Chain of L-lactate dehydrogenase (Plasmodium falciparum (isolate CDC / Honduras)) (Q27743 whole entry, looked up): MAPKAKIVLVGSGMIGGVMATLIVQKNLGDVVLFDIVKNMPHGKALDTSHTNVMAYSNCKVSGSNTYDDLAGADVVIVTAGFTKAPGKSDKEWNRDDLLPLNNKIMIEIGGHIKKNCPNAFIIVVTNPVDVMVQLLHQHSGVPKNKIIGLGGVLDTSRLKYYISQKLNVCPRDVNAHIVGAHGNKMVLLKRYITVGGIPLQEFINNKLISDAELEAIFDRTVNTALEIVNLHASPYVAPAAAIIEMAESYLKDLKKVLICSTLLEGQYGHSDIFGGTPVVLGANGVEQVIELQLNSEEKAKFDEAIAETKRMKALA

Regarding `COc1ccc(CNC2CCN(C)CC2)cc1-c1ccc(S(=O)(=O)NC2CCC2)c(C)c1`, the figures for the growth inhibition in assay [1] and in assay [4] were 96% (active) and 101% (active), respectively. In addition, the inhibition was 24% in assay [2] and 0% in assay [3]. Also, the outcome in assay [5], in assay [6], in assay [7] and in assay [8] was inactive.

As for `Cc1cc(C(F)(F)F)cc(-n2ncc(-c3ccc(C(=O)NCCNCc4ccccc4)cc3)c2N)n1`, the figures for the growth inhibition in assay [1] and in assay [4] were 9% and 91% (active), respectively. Further, the figures for the inhibition in assay [2] and in assay [3] were 98% (active) and -1%, respectively. Moreover, the result in assay [5], in assay [6], in assay [7] and in assay [8] was inactive.

With `CCN(CC)CCN1C(=O)c2oc3ccc(F)cc3c(=O)c2C1c1cccc(Cl)c1` (stereo not given), the growth inhibition is 93% (active) in assay [1] and 99% (active) in assay [4]. In addition, the inhibition in assay [2] is -4%; in assay [3], -2%. Also, the outcome in assay [5], in assay [6], in assay [7] and in assay [8] was inactive.

`Cc1cc(NCCC(=O)Nc2ccccc2)nc(NCC2CCCCC2)n1`: the results for the growth inhibition in assay [1] and in assay [4] were 62% (active) and 100% (active), respectively. Further, the inhibition in assay [2] is 14%; in assay [3], 3%. Further, the result in assay [5], in assay [6], in assay [7] and in assay [8] was inactive.

Consider `COc1ccc2ncc(F)c([C@@H](O)CN3CCC(NCc4ccc5c(c4)NCCS5)CC3)c2n1`, for which the results for the growth inhibition in assay [1] and in assay [4] were 69% (active) and 99% (active), respectively. The inhibition in assay [2] was 77% (active); in assay [3] it was -3%. The result in assay [5], in assay [6], in assay [7] and in assay [8] was inactive.

Take `CN(C)c1ccc(CN2CCC(CNC(=O)c3cc(-c4cccc(C(F)(F)F)c4)cs3)C2)cc1` (stereo not given): the growth inhibition is 34% in assay [1] and 96% (active) in assay [4]. For the same molecule, the inhibition in assay [2] was 39%; in assay [3] it was 0%. The outcome in assay [5], in assay [6], in assay [7] and in assay [8] was inactive.

Consider `Fc1ccc2[nH]c(-c3ccccc3)nc2c1CN1CCC(N2CCCC2)CC1`, for which the values for the growth inhibition in assay [1] and in assay [4] were 30% and 100% (active), respectively. The inhibition in assay [2] was 2%; in assay [3], -2%. The result in assay [5], in assay [6], in assay [7] and in assay [8] was inactive.

In the case of `COc1ccc(OC)c(Cc2cnc3nc(N)nc(N)c3c2C)c1`, the growth inhibition in assay [1] is 97% (active); in assay [4], 92% (active). The inhibition in assay [2] was 68% (active); in assay [3], 5%. The result in assay [5], in assay [6], in assay [7] and in assay [8] was inactive.

As for `CC(C)Cn1c(Sc2ccc(C#N)c([N+](=O)[O-])c2)nnc1-c1ccccc1`, the growth inhibition was 12% in assay [1] and 83% (active) in assay [4]. The inhibition was 17% in assay [2] and 2% in assay [3]. In addition, the outcome in assay [5], in assay [6], in assay [7] and in assay [8] was inactive.

For `FC(F)(F)c1ccc2nc(-c3cccc(-c4ccc(CNCCc5ccncc5)cc4)c3)[nH]c2c1`, the results for the growth inhibition in assay [1] and in assay [4] were 100% (active) and 99% (active), respectively. In addition, the inhibition in assay [2] was 23%; in assay [3], -1%. The result in assay [5], in assay [6], in assay [7] and in assay [8] was inactive.

Regarding `O=C(Nc1ccc(SC(F)(F)F)cc1)Nc1ccc(Cl)c(Cl)c1`, the figures for the growth inhibition in assay [1] and in assay [4] were 99% (active) and 98% (active), respectively. Further, the inhibition is 15% in assay [2] and 4% in assay [3]. Besides, the result in assay [5], in assay [6], in assay [7] and in assay [8] was inactive.

For the molecule `C=CCc1cc(Cc2cnc(N)nc2N)c2ccc(C)nc2c1O`, the figures for the growth inhibition in assay [1] and in assay [4] were 3% and 84% (active), respectively. For the same molecule, the inhibition in assay [2] is 51% (active); in assay [3] it was 0%. Moreover, the outcome in assay [5], in assay [6], in assay [7] and in assay [8] was inactive.

Consider `O=C(NC1CCCC1)c1ccc(N2CCC(NCc3cccc(C(F)(F)F)c3)CC2)cc1`, for which the figures for the growth inhibition in assay [1] and in assay [4] were 75% (active) and 87% (active), respectively. The inhibition in assay [2] is 11%; in assay [3] it was 1%. In addition, the result in assay [5], in assay [6], in assay [7] and in assay [8] was inactive.

As for `CN(C(=O)Nc1ccc(C(F)(F)F)cc1)C1CCN(CCCCCNC(=O)/C=C/c2ccc(Cl)c(Cl)c2)CC1`, the values for the growth inhibition in assay [1] and in assay [4] were 38% and 101% (active), respectively. Further, the results for the inhibition in assay [2] and in assay [3] were 57% (active) and -3%, respectively. Further, the outcome in assay [5], in assay [6], in assay [7] and in assay [8] was inactive.

Regarding `O=C(Nc1cc(Cl)ccc1O)c1cnn2c(C(F)(F)F)cc(-c3cccs3)nc12`, the growth inhibition in assay [1] is 74% (active); in assay [4], 100% (active). The inhibition in assay [2] was 8%; in assay [3], 1%. The result in assay [5], in assay [6], in assay [7] and in assay [8] was inactive.

For the molecule `O=C(Nc1ccc(C(F)(F)F)cc1)c1cccc(S(=O)(=O)NC2CCN(Cc3ccccc3)C2)c1` (stereo not given), the growth inhibition is -2% in assay [1] and 88% (active) in assay [4]. Moreover, the inhibition in assay [2] is 39%; in assay [3], -5%. The outcome in assay [5], in assay [6], in assay [7] and in assay [8] was inactive.

For the molecule `CCN(CC)C(=O)c1cccc(/C=C/c2ccc(-c3c(C)[nH]c(C)c(Cl)c3=O)cc2)c1`, the growth inhibition in assay [1] and in assay [4] was 96% (active) each time. For the same molecule, the values for the inhibition in assay [2] and in assay [3] were 9% and 6%, respectively. For the same molecule, the result in assay [5], in assay [6], in assay [7] and in assay [8] was inactive.

For `COc1c(C2CCN(CCCCNC(=O)c3ccc(-c4ccc(C#N)cc4)c(O)c3)CC2)ccc2c1CCCC2`, the growth inhibition was 78% (active) in assay [1] and 100% (active) in assay [4]. The inhibition in assay [2] is 35%; in assay [3], -2%. The result in assay [5], in assay [6], in assay [7] and in assay [8] was inactive.

On to `CCCCC(CC)NC(=O)[C@H]1CNCCN1C(=O)CCCc1ccccc1` (stereo not given in full), for which the growth inhibition is -1% in assay [1] and 94% (active) in assay [4]. Further, the figures for the inhibition in assay [2] and in assay [3] were 5% and 1%, respectively. The outcome in assay [5], in assay [6], in assay [7] and in assay [8] was inactive.

For the molecule `Cc1cc(C)cc(NC(=S)NCCCCN2CCN(c3cccc(Cl)c3)CC2)c1`, the growth inhibition in assay [1] was 13%; in assay [4], 88% (active). Moreover, the inhibition in assay [2] is 11%; in assay [3] it was 3%. The result in assay [5], in assay [6], in assay [7] and in assay [8] was inactive.
